Measurements from PubChem BioAssay (NCI).
The panel holds about 83,000 compounds, 20% with a hit somewhere; the sample as a whole holds those more often.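 Interpretation: 100, growth as untreated; towards 0, rising growth inhibition; 0, no net growth; 0 to -100, cell death. Compounds scoring below 10 were considered active.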

Experiments:
Assay in all cases: NCI-60 one-dose screen, 48 h (100 = growth as untreated, 0 = no growth, -100 = all killed)
[1] = tested on: HCT-15 colon; conditions: 10 µM
[2] = tested on: HT29 colon; conditions: 10 µM
[3] = tested on: SNB-75 CNS; conditions: 10 µM
[4] = tested on: SNB-19 CNS; conditions: 10 µM
[5] = tested on: U251 CNS; conditions: 10 µM
[6] = tested on: PC-3 prostate; conditions: 10 µM
[7] = tested on: SK-MEL-5 melanoma; conditions: 10 µM
[8] = tested on: UACC-62 melanoma; conditions: 10 µM unless noted
[9] = tested on: LOX IMVI melanoma; conditions: 10 µM
[10] = tested on: SK-MEL-28 melanoma; conditions: 10 µM

Measured: growth

O=C1N(C[P+](c2ccccc2)(c2ccccc2)c2ccccc2)CCCN1C[P+](c1ccccc1)(c1ccccc1)c1ccccc1
inactive: [1] 110% | [2] 102% | [3] 88.4% | [4] 98.3% | [5] 95.2% | [6] 92.5% | [7] 106% | [8] 94.7% | [9] 108% | [10] 102%

NNc1ccccc1C(=O)O
inactive: [1] 99.1% | [2] 105% | [3] 89.4% | [4] 113% | [5] 107% | [6] 99.1% | [7] 103% | [8] 107% | [9] 101% | [10] 118%

COc1ncnc2c1cnn2C
inactive: [1] 98.9% | [2] 107% | [3] 113% | [4] 110% | [5] 106% | [6] 101% | [7] 101% | [8] 98.9% | [9] 98% | [10] 111%

NC(C(=O)O)C(O)c1ccco1 (stereo not given)
inactive: [1] 99.1% | [2] 120% | [3] 106% | [4] 114% | [5] 102% | [6] 96% | [7] 104% | [8] 113% | [9] 103% | [10] 107%

C=CC(=O)OCCCCCCCC
inactive: [1] 95% | [2] 124% | [3] 91.2% | [4] 101% | [5] 98.8% | [6] 106% | [7] 110% | [8] 102% | [9] 101% | [10] 110%

O=C1OC[C@H]2[C@H](c3ccc(O)c(O)c3)c3cc(O)c(O)cc3C[C@H]12
inactive: [1] 116% | [2] 115% | [3] 116% | [4] 120% | [5] 116% | [6] 46.7% | [7] 102% | [8] 111% | [9] 113% | [10] 117%

CN(C)CCN(Cc1ccccc1)c1ccccc1
inactive: [1] 105% | [2] 98.3% | [3] 108% | [4] 105% | [5] 106% | [6] 106% | [7] 105% | [8] 97.8% | [9] 93.2% | [10] 113%

CC1CCC2C(C)(C)C3CC12CC1OC13C (stereo not given)
inactive: [1] 97.7% | [2] 107% | [3] 97.5% | [4] 102% | [5] 102% | [6] 99.5% | [7] 96.9% | [8] 103% | [9] 98.3% | [10] 103%

CCOC(=O)c1coc(C(=O)OCC)c1C(=O)OCC
inactive: [1] 105% | [2] 124% | [3] 92.3% | [4] 112% | [5] 102% | [6] 122% | [7] 108% | [8] 112% | [9] 108% | [10] 117%

Nc1ccccc1C(=O)Nc1ccc(Cl)cc1Cl
inactive: [1] 101% | [2] 93.2% | [3] 67.7% | [4] 96.1% | [5] 102% | [6] 78.8% | [7] 107% | [8] 88.7% | [9] 87.9% | [10] 100%

CN(c1ccccc1)c1ncnc2c1ncn2C
inactive: [1] 102% | [2] 102% | [3] 92.8% | [4] 102% | [5] 98.9% | [6] 95.8% | [7] 102% | [8] 96.8% | [9] 98.5% | [10] 112%

O=C1C=CC2=C3c4cc(O)c(O)cc4CC3(O)COC2=C1O (stereo not given)
inactive: [1] 105% | [2] 100% | [3] 88% | [4] 104% | [5] 105% | [6] 93.7% | [7] 138% | [8] 98.1% | [9] 99.2% | [10] 119%

COc1ccc(C)cc1OC
inactive: [1] 104% | [2] 108% | [3] 104% | [4] 107% | [5] 97.2% | [6] 105% | [7] 99.7% | [8] 99.5% | [9] 96.1% | [10] 115%

O=C(O)CCCCNC(=O)c1ccccc1
inactive: [1] 102% | [2] 101% | [3] 103% | [4] 108% | [5] 98.5% | [6] 100% | [7] 101% | [8] 110% | [9] 91.8% | [10] 111%
